# Source: PubChem BioAssay (NCATS)
# Records with an inconclusive call do not appear. Values without a mark were called inactive. Active and inactive are the calls of the source. The call rests on the fitted dose curve; in most records, active means well fitted cell-killing curve with a large enough effect; inconclusive means small, poorly fitted or top-dose-only effect; inactive means flat fitted curve, though single readings scatter.
# Experiment: qHTS of pediatric cancer cell lines to identify multiple opportunities for drug repurposing: Primary screen for Rh18 cells (AID 1347102); further: nearly all actives have a fitted effect of over 65% in size
# Details: Rh18 rhabdomyosarcoma viability, CellTiter-Glo luminescence, 48 h; series mostly up to 46 µM; activity change, negative = cytotoxic: at the top concentration
# In short: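 Viability after 48 h compound treatment at 37C, 500-1,000 cells/well, read as ATP luminescence with CellTiter-Glo. Primary screens used 11-point (MIPE, 0.78 nM-46 µM) or 8-point (NPC, 0.59 nM-46 µM) final concentrations; follow-up screens used 11-point dilutions.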
# On the % scale 0 is the no-effect control and ±100 the full control effect; potency means the concentration at half of the fitted maximal effect.
Structure (SMILES),"activity change, negative = cytotoxic",Potency
O=C(O)c1ccc(O)c2ncc(N3CCOCC3)cc12,5.81%,
COc1ccc(-c2oc3c(CC=C(C)C)c(O)cc(O)c3c(=O)c2O)cc1,8.2%,
CN(C)CCN(Cc1ccc(Cl)cc1)c1ccccn1,-8.29%,
CCCCN(CCCC)CC(O)c1cc(Cl)cc2c1-c1ccc(Cl)cc1C2=Cc1ccc(Cl)cc1 (centres undefined),0.882%,
NC(N)=Nc1nc(CSCCC(N)=NS(N)(=O)=O)cs1,14.5%,
O=C1NC(=O)C(=Cc2ccc(-c3ccc(F)cc3O)o2)S1,-8.01%,
CO[C@H]1/C=C\O[C@@]2(C)Oc3c(C)c(O)c4c(O)c(c(C=NN5CCN(C6CCCC6)CC5)c(O)c4c3C2=O)NC(=O)C(C)=CC=C[C@H](C)[C@H](O)[C@@H](C)[C@@H](O)[C@@H](C)[C@H](OC(C)=O)[C@H]1C,,0.118 µM (active)
CNC(=O)c1ccc2c(C(=Nc3cccc(CN(C)C)c3)c3ccccc3)c(O)[nH]c2c1,0.479%,
COc1cc([C@H]2Oc3cc([C@H]4Oc5cc(O)cc(O)c5C(=O)[C@H]4O)ccc3O[C@H]2CO)ccc1O,-19.5%,
CC(C)[C@H](O)C(=O)N[C@@H](C)C(=O)N[C@@H]1C(=O)N(C)CCc2ccccc21,0.849%,
CN1N=C(N)c2cn([C@@H]3O[C@H](COP(=O)(O)O)[C@@H](O)[C@@H]3O)c3ncnc1c23,,9.35 µM (active)
CCNC(=O)Nc1ccc(Oc2ncnc(N)c2C=NOC)cc1Cl,-2.99%,
CN1CC(=O)NC1=NC(=O)Nc1cccc(Cl)c1,-1.9%,
O=c1[nH]c(=O)n([C@H]2C[C@@H](O)[C@@H](CO)O2)cc1I,3.41%,
CCC(=O)OCC(=O)[C@@]1(OC(=O)CC)[C@@H](C)C[C@@H]2[C@H]3CCC4=CC(=O)C=C[C@]4(C)[C@@]3(F)[C@@H](O)C[C@@]21C,-7.47%,
CNc1nc(Nc2ccc(C(=O)N3CCOCC3)cc2OC)ncc1Cl,-12.8%,
CC1(C)[C@H]2CC[C@]3(C)[C@@H](C(=O)C=C4[C@@H]5C[C@@](C)(C(=O)O)CC[C@]5(C)CC[C@]43C)[C@@]2(C)CC[C@@H]1O,-8.08%,
CNC1CCC(N(Cc2cccc(-c3ccncc3)c2)C(=O)c2sc3ccccc3c2Cl)CC1 (centres undefined),,23.5 µM (active)
CC[C@H](C=C[C@@H](C)[C@H]1CC[C@H]2[C@@H]3CC=C4C[C@@H](O)CC[C@]4(C)[C@@H]3CC[C@]12C)C(C)C,10.7% [at 16.1 µM],
CN1CCN(c2ncc(-c3cc(Cl)cc(Cl)c3Cl)c(N)n2)CC1,-10.8%,
CCOc1ccccc1N=Nc1c(C)[nH]n(-c2nc(-c3ccccc3)cs2)c1=O,-13.1%,
C[C@H](CCC(=O)O)[C@H]1CC[C@H]2[C@H]3[C@@H](CC[C@]12C)[C@@]1(C)CC[C@@H](O)C[C@H]1C[C@@H]3O,-6.77%,
Nc1[nH]nc2nnc(-c3c(-c4ccccc4)nn4ccccc34)cc12,,2.64 µM (active)
O=C(CC12CC3CC(CC(C3)C1)C2)Nc1cccc2nc(NCCNCCO)ccc12,-21.8%,
CN1CCC(COc2cnc(-c3cccc(Cn4nc(-c5cccc(C#N)c5)ccc4=O)c3)nc2)CC1,20.1%,
Cc1cc(-c2ncc(CC(=O)Nc3ccc(-c4cnccn4)cn3)cc2C)ccn1,-20.1%,
CCCCC(C)(C)[C@H](O)C=C[C@H]1[C@H](O)CC(=O)[C@H]1CC=CCCCC(=O)O,0.601%,
CCc1cc(-c2n[nH]c(C)c2-c2ccc3c(c2)OCCO3)c(O)cc1O,,6.62 µM (active)
C[C@H](c1ccc(F)cc1CCCC(=O)O)N(c1cc(F)ccc1F)S(=O)(=O)c1ccc(Cl)cc1,-14.3%,
